Experiment [1] can be described thus: qHTS assay for small molecule agonists of the p53 signaling pathway (AID 651631; calls by dose curve; further: nearly all actives have a fitted effect of over 15% in size). In short, it runs like this: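 Read-out is beta-lactamase FRET fluorescence measured 2 h after substrate addition at room temperature, in HCT-116 cells with a p53 response element-driven reporter exposed to compounds for 16 h at 37 °C.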
Experiment [2] can be described thus: qHTS assay for small molecules that induce genotoxicity in human embryonic kidney cells expressing luciferase-tagged ATAD5 (AID 651632). Further: nearly all actives have a fitted effect of over 15% in size. Put shortly: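 Genotoxicity read-out via ATAD5-luciferase: HEK293T cells, 16 hr compound incubation at 37C, Amplite detection.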
A general note: qHTS replaces the single test concentration by a dilution series.

A short description of experiment [3]: qHTS assay for small molecule agonists of the p53 signaling pathway - cell viability (AID 651633; calls by dose curve;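 further: p53RE-bla HCT reporter cells with a stable beta-lactamase p53 reporter; series mostly up to about 83 µM; nearly all actives have a fitted effect of over 30% in size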). In short, it runs like this:
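Viability counter-read: CellTiter-Glo luminescence (30 min, room temperature) in the same p53RE-bla plates. These plates had been exposed to compounds for 16 h at 37 C.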

The nature of experiment [4]: qHTS assay for small molecules that induce genotoxicity in human embryonic kidney cells expressing luciferase-tagged ATAD5 - cell viability (AID 651634; calls by dose curve; further: nearly all actives have a fitted effect of over 25% in size). Put shortly: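 Live-cell protease activity (CellTiter-Fluor, fluorescence) indicates viability. HEK293T cells with luciferase-tagged ATAD5; 15.5 hr compound treatment at 37C.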
The nature of experiment [5]: qHTS assay to test for compound auto fluorescence at 590 nm (red) in HepG2 cells (AID 720674). Put shortly:
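1 hr compound incubation on HepG2 cells, 37 C, 5% CO2; plate read ex 540 nm / em 590 nm; intensities reported as Rose Bengal sodium equivalents.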

Experiment [6] in a line: qHTS assay to test for compound auto fluorescence at 460 nm (blue) in HEK293 cells (AID 720678). Put shortly: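 HEK293 cells (2,000 per well, medium with 10% dialyzed FBS) attached for 4-5 hr at 37C, then received compound and stood overnight at 37C, 5% CO2. Blue fluorescence was read at Ex/Em 405/460 nm and expressed relative to triamterene.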
The nature of experiment [7]: qHTS assay to test for compound auto fluorescence at 590 nm (red) in HEK293 cells (AID 720679). Put shortly: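 HEK293 cells (2,000/well, medium with 10% dialyzed FBS) attached for 4-5 hr at 37C, received 23 nL compound and were incubated overnight at 37C, 5% CO2. Red fluorescence was then read at 540/590nm Ex/Em, referenced to Rose Bengal sodium.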
Experiment [8] is described as follows: qHTS assay for small molecule disruptors of the mitochondrial membrane potential - cell viability (AID 720634; calls by dose curve; further: nearly all actives have a fitted effect of over 20% in size; further: potency means the concentration at half of the fitted maximal effect). Put shortly:
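Human hepatoma HepG2 cells were treated for 1 hr with test chemicals, then given m-MPI dye and CellTiter-Glo. Cell viability reflects luminescence proportional to cellular ATP.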

Experiment [9] in a line: qHTS assay for small molecule disruptors of the mitochondrial membrane potential (AID 720635). Further: potency means the concentration at half of the fitted maximal effect. Put shortly: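 Mitochondrial membrane potential tracked with Mito-MPS dye, red aggregates (ex 540/em 590 nm) against green monomers (ex 490/em 535 nm). Compound treatment 1 hr at 37C, dye 30 min in HepG2.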
Experiment [10] can be described thus: qHTS assay to test for compound auto fluorescence at 535 nm (green) in HepG2 cells (AID 720675).

This note sets out measurements from PubChem BioAssay (Tox21).

Values joined by “and” are separate entries in the source; they are usually repeats but may differ in a detail not shown here. Equal values may be shown once. Results filed as inconclusive are left out. Active and inactive are the calls of the source. Unless noted, the call rests on the fitted dose curve; in most records, active means well fitted curve in the direction sought with a large enough effect in the repeat runs; inconclusive means weak or mixed curves; inactive means no such curve, though single readings can be large; an effect the other way counts as inactive or inconclusive.

`C[N+](C)(C)C`: the Potency entry in [1], in experiment [2], in [3], in experiment [4] and in [6] was “inactive” in each case. Further, the compound was classed as inactive in experiment [5] and in experiment [7].

As for `O=C1Nc2ccc(Cl)cc2C(c2ccccc2)=NC1O` (configuration not stated), the Potency entry in [1], in experiment [2], in [3], in [4], in experiment [8] and in experiment [6] was “inactive” throughout. Also, the compound was called inactive in [5] and in experiment [7].

With `OC(c1ccc(Cl)cc1)(c1cncnc1)c1ccccc1Cl` (configuration not stated), the Potency result in [1], in experiment [2], in [3], in experiment [4] and in experiment [6] was “inactive” throughout. The Potency in experiment [9] is 49.4 µM (active) and 30.6 µM (active). The compound was called inactive in experiment [5], in experiment [10] and in experiment [7].

For the compound `Brc1ccc(Br)cc1`, the Potency entry in experiment [1], in [2], in experiment [3], in [4], in experiment [8] and in experiment [9] was “inactive” in each case. Moreover, in [6], the Potency result was “inactive”. Besides, the call in [5], in experiment [10] and in experiment [7] was inactive.

Turning to `CC1(C)C(C(=O)OC(C#N)c2cccc(Oc3ccccc3)c2)C1(C)C` (configuration not stated), the Potency entry in experiment [1], in experiment [2], in experiment [3], in [4] and in [6] was “inactive” in each case. Further, the figures for the Potency in experiment [8] and in experiment [9] were 54.4 µM (active) and 30.9 µM (active), respectively. Further, the outcome in [5], in [10] and in [7] was inactive.

`O=NN(c1ccccc1)c1ccccc1`: the Potency result in [1], in [2], in [3], in experiment [4], in [8] and in experiment [9] was “inactive” in each case. Also, the Potency result in experiment [6] was “inactive”. The outcome in experiment [5], in [10] and in experiment [7] was inactive.

As to `O=C1CCCO1`, the Potency result in experiment [1], in experiment [2], in experiment [3], in experiment [4], in [8] and in experiment [9] was “inactive” throughout. In addition, in experiment [6], the Potency result was “inactive”. Moreover, the outcome in experiment [5] and in experiment [7] was inactive.

Turning to `Cc1ccc([N+](=O)[O-])cc1`, the Potency result in experiment [1], in [2], in experiment [3], in experiment [4], in [8] and in experiment [9] was “inactive” in each case. In [6], the Potency entry is “inactive”. The call in experiment [5] and in [7] was inactive.

As to `O=P(OCCCl)(OCCCl)OCCCl`, the Potency result in experiment [1], in experiment [2], in [3], in experiment [4], in [8] and in [9] was “inactive” each time. In addition, the Potency entry in experiment [6] was “inactive”. Besides, the compound was classed as inactive in experiment [5] and in [7].

Regarding `CCCCSP(=O)(SCCCC)SCCCC`, the Potency result in [1], in experiment [2], in [3], in experiment [4] and in experiment [6] was “inactive” in each case. In addition, the call in experiment [5], in experiment [10] and in [7] was inactive.

In the case of `Cn1c(-c2ccccc2)cc(-c2ccccc2)[n+]1C`, the Potency result in [1], in [3], in [4], in experiment [8], in [9] and in experiment [6] was “inactive” each time. Besides, the outcome in [5], in experiment [10] and in [7] was inactive.

Take `CNC(=O)Oc1cccc2c1OC(C)(C)C2`: the Potency entry in experiment [1], in experiment [3], in [4], in [8], in experiment [9] and in experiment [6] was “inactive” each time. The result in experiment [5], in experiment [10] and in experiment [7] was inactive.

Consider `[CH3][Sn]([Cl])([Cl])[Cl]`, for which the Potency entry in experiment [1], in experiment [2], in [3], in experiment [4], in experiment [8] and in [9] was “inactive” throughout. Further, the Potency result in experiment [6] is “inactive”. Also, the compound was classed as inactive in experiment [5], in [10] and in experiment [7].

Consider `CCN(CC)C(=O)C(C)Oc1cccc2ccccc12` (configuration not stated), for which the Potency entry in [1], in [2], in [3], in [4], in experiment [8] and in experiment [9] was “inactive” in each case. The Potency entry in experiment [6] was “inactive”. In addition, the compound was classed as inactive in experiment [5], in [10] and in experiment [7].

As for `N#CCCCCC#N`, the Potency entry in experiment [1], in experiment [2], in experiment [3], in experiment [4], in experiment [8] and in [9] was “inactive” throughout. Further, the Potency entry in [6] is “inactive”. Moreover, the compound was classed as inactive in [5], in [10] and in [7].

With `COc1ccc(CO)cc1`, the Potency entry in [1], in experiment [3], in [4], in [8], in experiment [9] and in experiment [6] was “inactive” each time. Further, the compound was called inactive in experiment [5], in experiment [10] and in experiment [7].

As to `ClC(Cl)(Cl)c1ccccc1`, the Potency result in experiment [1], in experiment [2], in experiment [3], in experiment [4], in experiment [8] and in experiment [9] was “inactive” in each case. Also, the Potency entry in experiment [6] was “inactive”. For the same compound, the call in experiment [5], in experiment [10] and in [7] was inactive.

For the compound `ClC(Cl)(Cl)Br`, the Potency result in experiment [1], in [2], in experiment [3], in experiment [4], in experiment [8] and in experiment [9] was “inactive” each time. Also, the Potency result in experiment [6] was “inactive”. The outcome in experiment [5] and in experiment [7] was inactive.

As to `CN(C)c1ccccc1`, the Potency entry in experiment [1], in experiment [2], in experiment [3], in experiment [4], in [8] and in experiment [9] was “inactive” in each case. For the same compound, the Potency result in experiment [6] was “inactive”. Also, the compound was classed as inactive in experiment [5], in experiment [10] and in experiment [7].

Take `CCCCOCC1CO1` (configuration not stated): the Potency result in experiment [1], in experiment [2], in [3], in experiment [4], in experiment [8] and in [9] was “inactive” in each case. For the same compound, the Potency entry in experiment [6] was “inactive”. The compound was classed as inactive in experiment [5], in experiment [10] and in [7].

`COc1ccc(C=O)cc1OC`: the Potency result in [1], in [2], in [3], in [4], in experiment [8] and in experiment [6] was “inactive” in each case. Besides, the compound was called inactive in experiment [5] and in experiment [7].

Regarding `O=NN1CCOCC1`, the Potency entry in [1], in experiment [2], in [3], in experiment [4], in [8] and in experiment [9] was “inactive” in each case. The Potency entry in experiment [6] was “inactive”. Moreover, the call in experiment [5], in experiment [10] and in experiment [7] was inactive.

Turning to `CC(C)Nc1nc(Cl)nc(NC(C)C)n1`, the Potency entry in experiment [1], in [2], in experiment [3], in experiment [4], in experiment [8] and in experiment [9] was “inactive” in each case. Moreover, the Potency result in experiment [6] was “inactive”. Further, the compound was classed as inactive in experiment [5], in experiment [10] and in experiment [7].

As for `CN(C)P(=O)(N(C)C)N(C)C`, the Potency result in [1], in experiment [2], in [3], in experiment [4], in experiment [8] and in experiment [9] was “inactive” throughout. The Potency entry in experiment [6] was “inactive”. For the same compound, the call in experiment [5] and in experiment [7] was inactive.
